Inconclusive results are not listed. Calls of active or inactive are those of the source. Unless noted, the call rests on the fitted dose curve; in most records, active means well fitted cell-killing curve with a large enough effect; inconclusive means small, poorly fitted or top-dose-only effect, or effect the other way; inactive means no such curve, though single readings can be large or run the other way.
How the values were obtained:
[1] = Quantitative High-Throughput drug screen in 47 multiple myeloma cell lines against the NCATS MIPE library collection: XG1_PLB cell viability assay (AID 1919866); further: nearly all actives have a fitted effect of over 35% in size
Method in brief: (§1)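 ATP-based CellTiter-Glo luminescence after 48 h drug exposure (37 °C, 5% CO2) of 500 myeloma cells per well. DMSO-only wells set 100% viability, media-only wells 0%; MIPE 4.0 library added by pin tool.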

[2] = Quantitative High-Throughput drug screen in 47 multiple myeloma cell lines against the NCATS MIPE library collection: VP6_DJ cell viability assay (AID 1919867); further: nearly all actives have a fitted effect of over 40% in size
Method in brief: as §1

[3] = Quantitative High-Throughput drug screen in 47 multiple myeloma cell lines against the NCATS MIPE library collection: UTMC2_PLB cell viability assay (AID 1919868); conditions: CellTiter-Glo ATP luminescence, 48 h; viability (% of DMSO control): at 45.8 µM (top of the series) unless noted; further: nearly all actives have a fitted effect of over 55% in size
Method in brief: as §1

[4] = Quantitative High-Throughput drug screen in 47 multiple myeloma cell lines against the NCATS MIPE library collection: PE2_PLB cell viability assay (AID 1919869); further: nearly all actives have a fitted effect of over 35% in size
Method in brief: as §1

[5] = Quantitative High-Throughput drug screen in 47 multiple myeloma cell lines against the NCATS MIPE library collection: PCM6_Riken cell viability assay (AID 1919870); further: nearly all actives have a fitted effect of over 30% in size
Method in brief: as §1

[6] = Quantitative High-Throughput drug screen in 47 multiple myeloma cell lines against the NCATS MIPE library collection: RPMI8226_ATCC cell viability assay (AID 1919871); further: nearly all actives have a fitted effect of over 30% in size
Method in brief: as §1

[7] = Quantitative High-Throughput drug screen in 47 multiple myeloma cell lines against the NCATS MIPE library collection: OPM2_DSMZ cell viability assay (AID 1919872); further: nearly all actives have a fitted effect of over 30% in size
Method in brief: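 Steps: seed 500 cells per well; pin-transfer MIPE 4.0 library; incubate 48 h at 37C, 5% CO2, humidified; add CellTiter-Glo, 5 min room temperature; read luminescence.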

[8] = Quantitative High-Throughput drug screen in 47 multiple myeloma cell lines against the NCATS MIPE library collection: KMS11_JCRBsus cell viability assay (AID 1919873); further: nearly all actives have a fitted effect of over 50% in size
Method in brief: as §1

[9] = Quantitative High-Throughput drug screen in 47 multiple myeloma cell lines against the NCATS MIPE library collection: KMS28BM_JCRB cell viability assay (AID 1919874); further: nearly all actives have a fitted effect of over 35% in size
Method in brief: as §1

[10] = qHTS drug screen for cell cycle checkpoint inhibitors in PARPi-resistant BRCA-mutant ovarian cancer cell lines. (AID 1963452; calls by dose curve); conditions: PEO1/OlaR viability, CellTiter-Glo luminescence, 96 h; for Z-AUC: stronger effect = lower value
Method in brief: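 PEO1, PEO4 and PEO1/OlaR ovarian cancer cells, 600 per well, exposed 96 h at 37C to a dilution series. Viability read by CellTiter-Glo luminescence, normalized to DMSO and empty wells; activity summarized as Z-AUC.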

[11] = qHTS for identification of novel therapeutic agents for treatment of microphthalmiaassociated transcription factor (MiT) renal cell carcinoma (RCC) (AID 1963991; calls by dose curve); conditions: CellTiter-Glo, 48 h; for Potency: active = Z-AUC below -0.8 in all three lines; for z-score: stronger effect = lower value
Method in brief: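 Three TFE3-fusion RCC cell lines (UOK109, UOK124, UOK145), 500 cells/well, were exposed to the 1912-compound MIPE 4.0 library for 48 hours at 37 C. Viability was read by CellTiter-Glo luminescence, normalised to DMSO (100%) and empty wells (0%), with 11-concentration curve fits.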

[12] = measured here: PEO1 parental Z-AUC
[13] = TFE3-RCC UOK109 viability, measured here: UOK109 Z-AUC
[14] = TFE3-RCC viability, measured here: UOK124 Z-AUC
[15] = TFE3-RCC viability, measured here: UOK145 Z-AUC
Potency means the concentration at half of the fitted maximal effect.

For `Cc1ccc(NC(=O)C2(c3ccc4c(c3)OC(F)(F)O4)CC2)nc1-c1cccc(C(=O)O)c1`, the Potency [1] was 46.9 nM (active), the Potency [2] was 46.9 nM (active) and the Potency [3] was 83.3 nM (active). The Potency [4] was 105 nM (active), the Potency [5] was 33.2 nM (active) and the Potency [6] was 93.5 nM (active). For the same compound, the Potency [7] was 74.3 nM (active), the Potency [8] was 46.9 nM (active) and the Potency [9] was 41.8 nM (active). For the same compound, the Z-AUC [10] was 0.456 (inactive), the Z-AUC [10, 12] was 0.813 and the Z-AUC ([10]; measured here: PEO4 Z-AUC) was 0.515. For the same compound, the Potency ([11]; TFE3-RCC UOK109 viability) was 235 nM (active), the z-score [11, 13] was -2.27 and the z-score [11, 14] was -1.92. For the same compound, the z-score [11, 15] was -1.79.
With `CC(C)[C@H](C(=O)Nc1ccc(C(=O)NO)cc1)c1ccccc1` the Potency [1] was 833 nM (active), the Potency [2] was 372 nM (active) and the Potency [3] was 469 nM (active). For the same compound, the Potency [4] was 1050 nM (active), the Potency [5] was 935 nM (active) and the Potency [6] was 1320 nM (active). For the same compound, the Potency [7] was 833 nM (active), the Potency [8] was 469 nM (active) and the Potency [9] was 526 nM (active). For the same compound, the Potency [10] was 1380 nM (active), the Z-AUC [10, 12] was -1.53 and the Z-AUC ([10]; measured here: PEO4 Z-AUC) was -1.69. The Potency ([11]; TFE3-RCC UOK109 viability) was 1870 nM (active), the z-score [11, 13] was -1.43 and the z-score [11, 14] was -1.8. It also gave a z-score [11, 15] of -1.54.
In the case of `C[C@]1(CO)CN(c2cc(C(=O)Nc3ccc4c(c3)-c3c(c(C(N)=O)nn3-c3ccc(F)cc3)CC4)c(Cl)cn2)C[C@@]1(C)CO`, the Potency [1] is reported as 14800 nM (active), the Potency [2] is reported as 16600 nM (active) and the Potency [3] is reported as 11800 nM (active). The Potency [4] was 11800 nM (active), the Potency [5] was 16600 nM (active) and the Potency [6] was 2960 nM (active). The Potency [8] was 3720 nM (active).
With `C[C@@]12O[C@@H](C[C@]1(O)CO)n1c3ccccc3c3c4c(c5c6ccccc6n2c5c31)CNC4=O` the Potency [1] was 132 nM (active), the Potency [2] was 264 nM (active) and the Potency [3] was 118 nM (active). The Potency [4] was 118 nM (active), the Potency [5] was 526 nM (active) and the Potency [6] was 1320 nM (active). For the same compound, the Potency [7] was 1480 nM (active), the Potency [8] was 418 nM (active) and the Potency [9] was 833 nM (active). The Z-AUC [10] was -1.24 (inactive), the Z-AUC [10, 12] was -0.538 and the Z-AUC ([10]; measured here: PEO4 Z-AUC) was -0.928. For the same compound, the Potency ([11]; TFE3-RCC UOK109 viability) was 5260 nM (active), the z-score [11, 13] was -1.64 and the z-score [11, 14] was -0.853. The z-score [11, 15] was -1.26.
For `Cn1c2ccccc2c2c3c(c4c5ccccc5n(CCC#N)c4c21)CNC3=O`, the Potency [1] was 2350 nM (active), the Potency [2] was 2960 nM (active) and the Potency [3] was 2640 nM (active). The Potency [4] was 1870 nM (active), the Potency [5] was 1870 nM (active) and the Potency [6] was 20900 nM (active). For the same compound, the Potency [7] was 11800 nM (active), the Z-AUC [10] was -0.442 (inactive) and the Z-AUC [10, 12] was -1.02. The Z-AUC ([10]; measured here: PEO4 Z-AUC) was -1.08, the Potency ([11]; TFE3-RCC UOK109 viability) was 7430 nM (active) and the z-score [11, 13] was -0.993. It also gave a z-score [11, 14] of -2.34 and a z-score [11, 15] of -1.2.
In the case of `Cc1ccc(-c2ncn(-c3ccc(Nc4nccc(-c5cccc(N6CCOCC6)c5)n4)cc3)n2)cn1`, the Potency [1] is reported as 93.5 nM (active), the Potency [2] is reported as 29.6 nM (active) and the Potency [3] is reported as 187 nM (active). For the same compound, the Potency [4] was 372 nM (active), the Potency [5] was 37.2 nM (active) and the Potency [6] was 132 nM (active). For the same compound, the Potency [7] was 296 nM (active), the Potency [8] was 74.3 nM (active) and the Potency [9] was 74.3 nM (active). The Z-AUC [10] was -1.4 (inactive), the Z-AUC [10, 12] was -2.09 and the Z-AUC ([10]; measured here: PEO4 Z-AUC) was -1.65. The Potency ([11]; TFE3-RCC UOK109 viability) was 264 nM (active), the z-score [11, 13] was -1.3 and the z-score [11, 14] was -2.07. For the same compound, the z-score [11, 15] was -1.38.
With `C=C1C(=CC=C2CCC[C@]3(C)[C@@H]([C@H](C)C=C[C@H](C)C(C)C)CC[C@@H]23)C[C@@H](O)C[C@@H]1O` the Potency [1] was 1320 nM (active), the Potency [2] was 132 nM (active) and the Potency [3] was 2090 nM (active). For the same compound, the Potency [4] was 16600 nM (active), the Potency [5] was 1320 nM (active) and the Potency [6] was 14800 nM (active). For the same compound, the Potency [7] was 10500 nM (active), the Potency [8] was 526 nM (active) and the Potency [9] was 209 nM (active). The Z-AUC [10] was 0.703 (inactive), the Z-AUC [10, 12] was 0.5 and the Z-AUC ([10]; measured here: PEO4 Z-AUC) was 0.821. For the same compound, the Potency ([11]; TFE3-RCC UOK109 viability) was 418 nM (active), the z-score [11, 13] was -1.36 and the z-score [11, 14] was -0.997. The z-score [11, 15] was -1.08.
With `Nc1ncnc2c1c(-c1cnc3[nH]ccc3c1)nn2C1CCCC1` the Potency [1] was 209 nM (active), the Potency [2] was 372 nM (active) and the Potency [3] was 526 nM (active). The Potency [4] was 1320 nM (active), the Potency [5] was 1480 nM (active) and the Potency [6] was 166 nM (active). The Potency [7] was 935 nM (active), the Potency [8] was 46.9 nM (active) and the Potency [9] was 4180 nM (active). For the same compound, the Z-AUC [10] was -1.87 (inactive), the Z-AUC [10, 12] was -2.04 and the Z-AUC ([10]; measured here: PEO4 Z-AUC) was -1.31. The Potency ([11]; TFE3-RCC UOK109 viability) was 264 nM (active), the z-score [11, 13] was -2.06 and the z-score [11, 14] was -1.51. It also gave a z-score [11, 15] of -1.32.
With `C[C@@H]1COC(Nc2ccc3ncnc(Nc4ccc(OCc5nccs5)c(Cl)c4)c3c2)=N1` the Potency [1] was 105 nM (active), the Potency [2] was 3720 nM (active) and the Potency [3] was 2960 nM (active). For the same compound, the Potency [4] was 4180 nM (active), the Potency [5] was 2960 nM (active) and the Potency [6] was 33200 nM (active). The Potency [7] was 26400 nM (active), the Potency [8] was 18700 nM (active) and the Potency [10] was 13800 nM (active). For the same compound, the Z-AUC [10, 12] was -1.34 and the Z-AUC ([10]; measured here: PEO4 Z-AUC) was -1.07.
With `CC(C)C[C@H](NC(=O)CNC(=O)c1cc(Cl)ccc1Cl)B(O)O` the Potency [1] was 46.9 nM (active), the Potency [2] was 37.2 nM (active) and the Potency [3] was 418 nM (active). The Potency [4] was 41.8 nM (active), the Potency [5] was 66.2 nM (active) and the Potency [6] was 166 nM (active). For the same compound, the Potency [7] was 132 nM (active), the Potency [8] was 52.6 nM (active) and the Potency [9] was 66.2 nM (active). For the same compound, the Z-AUC [10] was -0.869 (inactive), the Z-AUC [10, 12] was -1.48 and the Z-AUC ([10]; measured here: PEO4 Z-AUC) was -1.83. For the same compound, the Potency ([11]; TFE3-RCC UOK109 viability) was 372 nM (active), the z-score [11, 13] was -1.3 and the z-score [11, 14] was -1.47. For the same compound, the z-score [11, 15] was -2.81.
With `C=CCn1c(=O)c2cnc(Nc3ccc(N4CCN(C)CC4)cc3)nc2n1-c1cccc(C(C)(C)O)n1` the Potency [1] was 166 nM (active), the Potency [2] was 372 nM (active) and the Potency [3] was 148 nM (active). The Potency [4] was 235 nM (active), the Potency [5] was 469 nM (active) and the Potency [6] was 2350 nM (active). The Potency [7] was 1180 nM (active), the Potency [8] was 264 nM (active) and the Potency [9] was 418 nM (active). For the same compound, the Potency [10] was 138 nM (active), the Z-AUC [10, 12] was -1.63 and the Z-AUC ([10]; measured here: PEO4 Z-AUC) was -1.42. The Potency ([11]; TFE3-RCC UOK109 viability) was 235 nM (active), the z-score [11, 13] was -1.89 and the z-score [11, 14] was -1.72. For the same compound, the z-score [11, 15] was -2.1.

Reference: PubChem BioAssay (NCATS)
